Data on one molecule can be found in PubChem BioAssay AID1053118 (Broad Institute, 2014).

Potency and affinity values are given separately. Calls of active or inactive are those of the source.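 The calls were made as follows: active = fitted half-maximal concentration for ATP signal loss at most twice the top valid dose; inconclusive = flat curve between -70 and -30%, or an invalid fit; inactive = flat within ±30%, wrong direction, or potency past limit.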

The assay is described as follows: HepG2 cell cytotoxicity, dose response, cytotoxicity control, cherry-picks, set 5 (AID 1053118).

As for `C=C1C(=O)O[C@@H]2C[C@@H](C)[C@@H]3C=CC(=O)[C@@]3(C)[C@@H](O)[C@H]12`, the molecule was classed as inactive.
